High-throughput results as filed in PubChem BioAssay.
RecA splice inh = Mtb RecA intein splicing inhibition; P9WHJ3; cell-free RecA intein splicing, fluorescence; inhibition, % (test concentration not listed); actives 0.75% (n = 290,000); AID 2221; in the data active means inhibition above about 30%
Mtb UGM inh = Mtb UDP-galactopyranose mutase inhibition. AID 504406. purified UGM, fluorescence polarization probe displacement. P9WIQ1. inhibition, % at 10 µM. actives 0.06% (n = 320,000); in the data active means inhibition above about 10%, passing the limit was not always enough
GDH-TPI inh = GDH-TPI coupled enzyme inhibition counter-screen; actives 1.2% (n = 360,000); GDH-TPI coupled enzyme counterscreen, NADH absorbance; AID 588335; inhibition, % at 4.8 µM; in the data active means inhibition above about 30%
Mtb bLac sens = beta-lactam sensitization of Mtb H37Rv. inhibition, % at 25 µM. actives 0.27% (n = 330,000). M. tuberculosis H37Rv growth with meropenem, percent inhibition; call rule not given here;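 further: growth measured after seven days incubation then overnight dye step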
Rv3671c inh = inhibitors of M. tuberculosis serine protease Rv3671c | inhibition, % at 5.96 µM | P9WHR9 | actives 0.048% (n = 320,000) | AID 2606; in the data active means inhibition above about 38%;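 further: extracellular domain of Rv3671c used as enzyme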
Target sequence (P9WHR9 whole entry, looked up, the tested form may be a part): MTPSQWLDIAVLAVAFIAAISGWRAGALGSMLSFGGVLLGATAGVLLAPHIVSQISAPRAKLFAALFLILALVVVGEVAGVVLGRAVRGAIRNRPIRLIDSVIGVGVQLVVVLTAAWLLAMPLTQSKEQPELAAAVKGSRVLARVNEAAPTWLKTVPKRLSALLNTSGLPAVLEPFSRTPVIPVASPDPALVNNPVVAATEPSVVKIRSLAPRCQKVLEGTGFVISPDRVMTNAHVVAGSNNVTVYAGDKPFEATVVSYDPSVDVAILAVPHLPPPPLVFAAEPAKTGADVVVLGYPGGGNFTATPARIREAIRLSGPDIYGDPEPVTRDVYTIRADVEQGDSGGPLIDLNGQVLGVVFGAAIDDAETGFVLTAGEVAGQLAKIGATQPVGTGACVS
FBA Mtb inh = inhibitors of M. tuberculosis fructose-bisphosphate aldolase | P9WQA3 | purified M. tuberculosis FBA, fluorescence read-out | inhibition, % at 1 µM | actives 2.3% (n = 360,000); in the data active means inhibition above about 27%
Large screens that a line does not name were inactive. Compounds with a hit are over-represented: about 4% of the library has one in this group of screens.

N#Cc1nc(-c2cccc(Cl)c2)oc1N1CCC(C(N)=O)CC1	FBA Mtb inh active
CCn1c2ccccc2c2cc(/C=N/NC(=O)c3ccc(O)cc3)ccc21	GDH-TPI inh 36 (no result: Mtb UGM inh)
CCN(CC)S(=O)(=O)c1ccc(NC(=S)Nc2ccccc2)cc1	none
Nc1ccccc1S(=O)(=O)c1ccccc1N	none
CC1CCCN(C(=O)c2nn(C)c3c2CS(=O)(=O)c2ccccc2-3)C1 (centres undefined)	none
CCc1cc(C(=O)Cc2ccc(F)cc2)c(O)cc1O	none
CCOC(=O)c1c(N2C(=O)CC(Sc3ccccc3C(=O)O)C2=O)sc(C)c1C (centres undefined)	none
COc1ccc(C=NNC(=S)NN=Cc2ccc(OC)c(OC)c2)cc1OC	GDH-TPI inh 63.8 (no result: RecA splice inh, Mtb UGM inh, Mtb bLac sens, Rv3671c inh)
Cc1cccn2c(=O)c(C=NCc3ccco3)c(Nc3ccc(SC(F)F)cc3)nc12	none
CCCCN(CC)CCCNC(=O)c1cc2c(-c3ccc(OC)c(OC)c3)nn(C)c2s1	none
COC(=O)NNC(=O)c1ccc(C(C)(C)C)cc1	none
O=C1N/C(=N/N=C/c2ccccc2O)SC1Cc1ccc(F)cc1 (centres undefined)	none
CN(C)S(=O)(=O)c1ccc(-c2cn3ccccc3n2)cc1	FBA Mtb inh 160
COc1ccc(/C=N/NC(=S)Nc2cccc(C(=O)O)c2)cc1OC	GDH-TPI inh 50
O=Cc1c(Cl)nc2ccccn12	none
CC(C(=O)Nc1ccc2c(c1)OCO2)N(c1ccc(Cl)cc1)S(C)(=O)=O (centres undefined)	none
O=C(N/N=C/C=C/c1ccccc1)c1cccnc1	none
O=C(CSc1nc2nc(-c3cccs3)cc(C(F)(F)F)c2c(=O)[nH]1)C(F)(F)F	FBA Mtb inh active
Cc1n[nH]c(=O)c2c(NC(=O)CSc3nnc(-c4ccco4)n3C)oc(C)c12	Mtb UGM inh 47 (no result: RecA splice inh)
NC(=O)CSc1nc2sc(-c3ccccc3)cc2c(=O)n1N	GDH-TPI inh 35
CN(C)/C=C/C(=O)c1ccc(Oc2ncccn2)cc1	none
O=[N+]([O-])c1cc(/C=N/n2cnnc2)ccc1N1CCCC1	GDH-TPI inh 37
CC(=O)Nc1ccc(C(C#N)=Cc2ccc(N(C)CCC#N)cc2)cc1	GDH-TPI inh 31 (no result: RecA splice inh, Mtb UGM inh, Mtb bLac sens, Rv3671c inh)
O=C(Nc1ccc(Nc2ccncc2)cc1)c1ccc(Nc2ccnc3ccc([N+](=O)[O-])cc23)cc1	GDH-TPI inh 39 (no result: Mtb UGM inh, Mtb bLac sens, Rv3671c inh)
COc1c(CC=C(C)C)c(O)cc2oc(=O)c3c4ccc(O)cc4oc3c12	FBA Mtb inh 142
COc1ccc(-c2cc(=NCC(=O)O)c3ccccc3o2)cc1	FBA Mtb inh active
CC(C)(C)OC(=O)N(CCc1ccccc1)Cc1ccc(OCc2cccc(NC(=O)/C=C/c3ccccc3)c2)cc1	GDH-TPI inh 36 (no result: RecA splice inh, Mtb UGM inh, Mtb bLac sens, Rv3671c inh)
Cc1ccccc1NC(=O)COC(=O)CCSc1ccccc1	none
Cc1nc(SCc2nc3c([N+](=O)[O-])cccc3[nH]2)c2oc3ccccc3c2n1	none (no result: RecA splice inh)
COCCCn1c(N)c(C(=O)OC(C)COC)c2nc3ccccc3nc21 (centres undefined)	FBA Mtb inh active
CC(C)(C)n1cnc2cc(NC(=O)c3cccs3)ccc21	none
CCn1ncc(S(=O)(=O)NCc2ccco2)c1C	none
C=CC(=O)Nc1cccc(Oc2ccnc3[nH]ccc23)c1	FBA Mtb inh 180 (no result: RecA splice inh, Mtb UGM inh, Mtb bLac sens, Rv3671c inh)
Cc1ccc(S(=O)(=O)/N=C2\C=C(NS(=O)(=O)c3ccccc3)C(=O)c3ccccc32)c(C)c1	none (no result: RecA splice inh, Mtb UGM inh, Mtb bLac sens, Rv3671c inh)
Cc1noc(/C=C/N(C)C)c1S(=O)(=O)N1CCCC(C(=O)NC2CCCCC2)C1 (centres undefined)	GDH-TPI inh 58
CCCN1CCN(CCCNC(=O)Cn2nc(-c3ccccc3)ccc2=O)CC1	none
Cc1cc(C)c(C)c(S(=O)(=O)ON2C(=O)c3ccccc3C2=O)c1C	FBA Mtb inh 35 (no result: RecA splice inh)
COc1cc(/C=N/NC(=S)N/N=C/c2cc(OC)c(OC)c(OC)c2)cc(OC)c1OC	GDH-TPI inh 45.3
Cc1cc(=O)oc2cc(OCC(=O)NCCN3CCOCC3)ccc12	none
COc1ccc(/C=N/NC(=O)CCn2cnc(-c3ccccc3)c2-c2ccccc2)cc1OC	none
Cc1ccnc(Nc2nc3ccccc3o2)n1	none
N#C/C(=C\c1cccc([N+](=O)[O-])c1)C(=O)NCc1cccnc1	none (no result: Mtb UGM inh)
O=C(N/C=C\c1ccccc1)NCc1ccc(Cl)cc1Cl	none
O=C(O)c1cc(O)c2c(c1)[C@@H]([C@H]1c3cc(C(=O)O)cc(O)c3C(=O)c3c(O[C@@H]4O[C@H](CO)[C@@H](O)[C@H](O)[C@H]4O)cccc31)c1cccc(OC3O[C@H](CO)[C@@H](O)[C@H](O)[C@H]3O)c1C2=O (some centres undefined)	Rv3671c inh 75
O=S(=O)(c1ccc(Br)cc1)c1cnc2ccccc2n1	none
O=C(COc1cc(Cl)c(Cl)cc1Cl)NCCN1CCOCC1	none
CCOC(=O)/C(C#N)=C1/C=CN(c2ccc(C)cc2)C=N1	GDH-TPI inh 43
O=C(Nc1ccc2nc(-c3cccs3)c(-c3cccs3)nc2c1)NC1CC1	GDH-TPI inh 32
COc1ccc(-c2cc(C(=O)OCC(=O)c3c(N)n(C)c(=O)n(C)c3=O)c3ccccc3n2)cc1	none
COc1ccc2c(Cn3cnc4cc([N+](=O)[O-])ccc4c3=O)cc(=O)oc2c1	GDH-TPI inh 31
COc1cc(C(=O)Nc2ccccn2)cc(OC)c1OC	none
COc1cccc2[nH]c3c(=O)[nH]cnc3c12	FBA Mtb inh 133 (no result: Rv3671c inh)
COc1cccc2[nH]c3c(N4CCC(C(N)=O)CC4)ncnc3c12	FBA Mtb inh 183
CCOC(=O)Cc1cc(=O)n2[nH]c(C)c(-c3ccc(OC)cc3)c2n1	none
Cc1c(C(=O)Nc2nnc(C3CC3)s2)oc2c(Cl)cccc12	GDH-TPI inh 37
COc1ccc(-c2csc(N(CCCN3CCOCC3)C(=O)c3ccco3)n2)cc1	none
COc1ccc(/C=C\C(=O)c2c(O)ccc3c(C)cc(=O)oc23)cc1	GDH-TPI inh 49
O=C(/C=C/c1ccccc1)Nc1nnc(-c2ccco2)o1	GDH-TPI inh 45.1
COc1ccc(/C=N/NC(=O)c2cc(-c3ccc(C)cc3C)nc3ccccc23)cc1COC(C)=O	GDH-TPI inh 35
Nc1nc(=S)[nH]c2c1C1(CCCC1)Cc1ccccc1-2	none
Cn1c(CNC(=O)c2ccco2)nnc1SCC(=O)c1ccc(F)cc1	Mtb bLac sens inconclusive
Cc1nc[nH]c(=O)c1Br	none
Cc1c(C(=O)Nc2ccc(S(=O)(=O)N3CCOCC3)cc2)cccc1[N+](=O)[O-]	FBA Mtb inh active
COC(=O)c1ccc(NC(=O)C(=O)N2CCCC2)cc1	none
CCc1ccc(/C=N/NC(=O)c2cc(-c3ccccc3OC)nc3ccccc23)s1	none
CCOC(=O)/C(C#N)=C/c1c(N2CCN(C)CC2)nc2ccccn2c1=O	none
COc1cc2c(cc1OC)/C(=C/C(=O)c1ccc([N+](=O)[O-])c(C)c1)NCC2	none (no result: Mtb UGM inh, Mtb bLac sens, Rv3671c inh)
Cc1cc(C)c2c(n1)nn1c(NCCN3CCOCC3)cc(C)nc21	FBA Mtb inh active
